Screens as filed in PubChem.
Pf growth 96h: P. falciparum growth inhibition at 96 hour, primary screen for plastid delayed-death inhibitors; P. falciparum luciferase reporter growth, 96 h; AID 504834; Potency, µM (series often up to 28.7 µM), for the others: top-dose activity change, negative = inhibition, usual class: inhibitors; hit rate 6.9% among 320,000; further: on the % scale 0 is the no-effect control and ±100 the full control effect
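Erythrocytes infected with luciferase-expressing P. falciparum were dispensed at 2% hematocrit and 0.05% parasitemia (final), then incubated with compounds 96 hours at 37 C in 5% CO2. Luminescence after detection reagent addition reported growth.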
Pf growth 48h: inhibits P. falciparum growth in the first generation, 48 h; hit rate 5.9% among 310,000; Potency, µM (titrated, usually from 28.7 µM), for inactives: top-dose activity change, negative = inhibition, most hits filed as inhibitors; P. falciparum luciferase growth in erythrocytes, 48 h; further: on the % scale 0 is the no-effect control and ±100 the full control effect
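Luciferase-expressing P. falciparum in infected erythrocytes (2% hematocrit, 0.1% parasitemia final) in RPMI 1640/0.5% Albumax were exposed to compound for 48 hours at 37 C, 5% CO2; growth read as luminescence.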
SARS PLpro yeast: inhibitors of SARS-CoV papain-like protease in yeast. S. cerevisiae expressing SARS-CoV PLpro, growth rescue. Potency, µM (titrated, usually from 32.9 µM), for inactives: top-dose activity, positive = growth rescue, actives largely listed as activators. hit rate 0.19% among 330,000. AID 485353; calls by dose curve; further: 0% is about no effect; nearly all actives have a fitted effect of over 55% in size
Sm TGR inh: blocks Schistosoma mansoni thioredoxin glutathione reductase; purified TGR, DTNB reduction, TNB absorbance 405 nm; Potency, µM (doses to about 114 µM), for inactives: at the highest dose activity change, negative = inhibition, actives largely listed as inhibitors; hit rate 3% among 360,000; AID 485364; further: on the % scale 0 is the no-effect control and ±100 the full control effect; nearly all actives have a fitted effect of over 60% in size
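Kinetic colorimetric format: TGR-catalysed, NADPH-driven DTNB reduction monitored via TNB absorbance. Enzyme dispensed at 20 nM; compound exposure 15 min at room temperature before reaction start.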
* marks the source's active call; other numbers are inactive results; ? = inconclusive; . = no result shown. Most compounds without a hit are left out; they make up all but 12% or so of the library. Unless noted, the call rests on the fitted dose curve; in most records, active means well fitted curve in the direction sought with a large enough effect; inconclusive means small, poorly fitted or top-dose-only effect, or another doubt; inactive means no such curve, though single readings can be large; an effect the other way counts as inactive or inconclusive. Potency means the concentration at half of the fitted maximal effect.

SMILES | Pf growth 96h | Pf growth 48h | SARS PLpro yeast | Sm TGR inh
O=C1C=C(c2ccc(-c3ccccc3)cc2)C[C@@H](c2ccc(Cl)cc2)C1 | 21% | ? | -2% | -14%
CC(C)CCn1c(=O)c2cccnc2n(CC(=O)Nc2ccccc2)c1=O | . | . | . | -18%
COc1ccccc1-c1nc(CNC(=O)Nc2ccccc2)c(C)o1 | . | . | . | 2%
O=C(c1ccco1)N1CCN(C/C=C/c2ccccc2)CC1 | -4% | 31% | ? | -14%
CCOc1ccc(CN(C)C(=O)c2ccc(S(=O)(=O)N(C)c3ccccc3OC)cc2)cc1 | ? | 13µM* | -14% | -14%
Cc1ccc(/C=C/C(=O)N2CCN(c3ccc(F)cc3)CC2)o1 | 53% | 33% | -20% | 50µM*
Cc1nc2ccccc2c(=O)n1/N=C/c1ccccc1F | 9.3µM* | . | 4% | 4%
CCN(CC)S(=O)(=O)c1cccc(C(=O)OCC(=O)NCCN2C(=O)CSC2=O)c1 | 12% | 46% | -3% | -8%
CSc1ccc(NC(=O)C2CCN(c3ncccn3)CC2)cc1 | . | . | . | 3%
Cn1c(CCCCCN)nc2ccccc21 | 10µM* | ? | 5% | 1%
COc1ccc(NC(=O)CN(C)S(=O)(=O)c2ccc3[nH]c(=O)oc3c2)cc1 | 15% | -16% | 2% | 3%
O=C(CSc1nnc(CNC(=O)c2ccco2)o1)Nc1ccccc1 | 26% | 13% | -3% | 11%
O=C(c1ccncc1)N1N=C(c2ccc(Cl)cc2)CC1c1ccccc1O (stereo not drawn) | ? | ? | -19% | 4%
CCN(c1ccccc1)S(=O)(=O)c1ccc(NC(=O)c2cc(=O)c3cc(C)cc(C)c3o2)cc1 | . | . | . | 26%
Cc1ccc(-c2cc(-c3ccco3)c(C#N)c(=O)[nH]2)cc1 | 20% | 2% | -3% | 2.2µM*
Cc1ccc(CN2CCNC(=O)C2CC(=O)NC2CCCCCC2)o1 (stereo not drawn) | 0% | 20% | 0% | ?
C=CCC1(CC=C)CCCN1C(=O)CC1C(=O)NCCN1Cc1cc(OC)cc(OC)c1 (stereo not drawn) | ? | 15µM* | -1% | 28µM*
Cc1ccc(S(=O)(=O)N2CCOCC2)cc1C(=O)N1CCN(c2ccc(C(F)(F)F)cn2)CC1 | . | . | -18% | .
C/C(=N\N=C(N)N)c1ccc(C)c(C)c1 | 12µM* | 9.3µM* | 1% | -1%
CCN(CC)CCOC(=O)c1ccc(NC(=O)c2ccc(Cl)c(S(=O)(=O)N3CCCCCC3)c2)cc1 | 4.1µM* | ? | 0% | 5%
COc1ccccc1N1CCN(C(c2ccccc2Cl)c2nnnn2C(C)(C)C)CC1 (stereo not drawn) | ? | ? | . | 3%
Cc1cccc(C)c1NC(=O)CSc1nnc(Cn2nnc(-c3ccccc3)n2)n1-c1ccccc1 | -17% | 9.3µM* | -13% | -2%
CCCN(CCC)C(=O)Cn1c(=O)n(-c2ccc(C)c(C)c2)c(=O)c2c3c(sc21)CCCCC3 | . | . | . | -3%
CCCc1nc(SC)ncc1C(=O)N1CCN(c2ccc(Cl)cc2)CC1 | . | . | . | 1%
CCO[C@@H]1OC(C(=O)N2CCN(Cc3ccc4c(c3)OCO4)CC2)=C[C@H](C)[C@H]1CCCO | ? | ? | 1% | -11%
SMILES | Pf growth 96h | Pf growth 48h | SARS PLpro yeast | Sm TGR inh
C/C(=N\NC(=O)CCCNc1ccccc1)c1ccncc1 | ? | -2% | 1% | 12%
Cc1ccc(C(=O)Nc2cccc(C(=O)N3CCOCC3)c2)cc1Cl | -27% | 25% | 3% | 8%
COc1ccc(-n2nc(C(=O)N3CCCCC3C)c3c4ccccc4n(C)c3c2=O)cc1Cl (stereo not drawn) | . | . | . | 1%
CC(=O)Nc1ccc(NC(=O)c2ccc3c(c2)NC(=O)c2ccccc2S3)cc1 | . | . | . | 1%
O=Cc1ccc(N2Cc3ccccc3C2)cc1 | ? | 18% | -7% | ?
CC(=O)N1CCN(c2ccc(NC(=S)NC(=O)COc3ccc(C(C)(C)C)cc3)cc2)CC1 | ? | 23% | -16% | -10%
CCc1ccc(NS(=O)(=O)c2ccc(C(=O)N(C)C)s2)cc1 | . | . | . | -4%
COc1cccc(-c2noc(CCCC(=O)NC3CCCC3)n2)c1 | 2.3µM* | -6% | -11% | -19%
Cc1ccccc1S(=O)(=O)Cc1ccc(C(=O)O)o1 | 2% | . | 15% | -31%
CC(=O)c1cccc(NC(=O)N2CCCC2C(=O)NCc2ccc(F)cc2)c1 (stereo not drawn) | 10µM* | -7% | 8% | 1%
CCN(CC)CCC(=O)Nc1ccc2c(c1)N(C(=O)CN(CC)CC)c1ccccc1CC2 | ? | 10µM* | -3% | -15%
NC(CSSCC(N)C(=O)O)C(=O)O (stereo not drawn) | 12% | -4% | . | .
O=C(/C=C/c1cn(CC(O)CN2CCOCC2)c2ccccc12)c1cccs1 (stereo not drawn) | ? | 6.6µM* | 0% | -28%
O=C(NC1(C(F)(F)F)Oc2ccc(Cl)cc2O1)N1CCC2(CC1)OCCO2 (stereo not drawn) | 1.9µM* | . | 7% | 45µM*
COc1cc2ncnc(NCc3ccc(F)cc3)c2cc1OC | 10µM* | . | -1% | 2%
C=CCN(c1ccccc1C(=O)O)S(=O)(=O)c1ccc(NC(=O)OC)cc1 | 48% | 2.3µM* | 1% | 0%
Cc1cc(N2CCOCC2)ccc1/C=C\[N+](=O)[O-] | -24% | 14% | -82% | 20µM*
CC(C)(C)C(=O)NC1(C(F)(F)F)NC(=O)N(c2ccc(F)cc2)C1=O (stereo not drawn) | 12µM* | -12% | -1% | 5%
COc1ccc(N=C2SC(CC(=O)Nc3ccccc3)C(=O)N2Cc2ccccn2)cc1 (stereo not drawn) | ? | ? | -3% | -8%
C=CCNC(=O)/C(=C/c1ccco1)NC(=O)c1ccc(Br)o1 | ? | ? | 5% | 20µM*
O=C1CCCN1CC1CCN(Cc2nc(CC3CC3)no2)CC1 | ? | ? | 1% | -3%
O=C(NCc1ccc(Cl)cc1)NC1COc2ccccc2C1 (stereo not drawn) | . | . | . | -2%
COc1ccc(C)cc1NC(=O)C(=O)NNC(=O)c1ccco1 | 1.9µM* | -3% | -9% | -12%
O=C(CCCOc1ccccc1)Nc1ccc(S(=O)(=O)N2CCOCC2)cc1 | ? | 12µM* | 2% | 5%
C/C(CC(=O)Nc1ccc(Cl)c(C(F)(F)F)c1)=N\NC(=O)c1ccccc1O | ? | ? | -22% | 1%
SMILES | Pf growth 96h | Pf growth 48h | SARS PLpro yeast | Sm TGR inh
CCCN1CCOC(CC(=O)Nc2ccc([N+](=O)[O-])cc2)C1=O (stereo not drawn) | 61% | -11% | -19% | 28µM*
Cc1c(CNC2CCCCCC2)c(C(=O)O)c(C)n1Cc1cccc(Cl)c1 | . | . | . | -7%
COc1ccc(C2C(C#N)=C(N)N(c3sc4c(c3C#N)CCCC4)C3=C2C(=O)CC(C)(C)C3)cc1OC (stereo not drawn) | 5.2µM* | . | 3% | -23%
COc1cc(S(=O)(=O)N(Cc2cccs2)CC2CCCO2)ccc1-n1cnnn1 (stereo not drawn) | 4.1µM* | -18% | -4% | 1%
CCOC(=O)c1ccc(NCc2cccnc2)cc1 | 11% | 56% | -4% | -2%
COc1ccccc1N1C(=O)[C@@H]2[C@H](C1=O)[C@H](C(=O)c1ccc(OC(C)=O)cc1)N1N=CC=C[C@@H]21 | -15% | -7% | 0% | 16µM*
COc1ccc2c(c1)OC1=C(C(=O)CCC1)C2C1=C(O)CCCC1=O (stereo not drawn) | 77% | 3% | 2% | 18µM*
COc1ccc(C(=O)NNC(=O)COc2ccc(Cl)cc2)c(OC)c1 | ? | -12% | 3% | 1%
NC(=O)C1CCN(CC(=O)Nc2ccccc2N2CCOCC2)CC1 | 15% | 5% | 0% | 3%
